The source of these data is PubChem BioAssay (NCI).

Compounds without any hit were thinned out: in the full panel of roughly 83,000, 20% have a hit.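 Interpretation: 100, growth as untreated; towards 0, rising growth inhibition; 0, no net growth; 0 to -100, cell death. Compounds scoring below 10 were considered active.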 Unmarked numbers belong to inactive results. The source made the active and inactive calls.

The test system of this assay is MDA-MB-468 breast. Nature of the assay: NCI-60 one-dose screen, 48 h (100 = growth as untreated, 0 = no growth, -100 = all killed). Particulars: 10 µM unless noted.
Take `COc1ccc(/C=c2\sc3n(c2=O)C2C(NN=3)N(C)C(=O)N2C)cc1` (stereo not given): the growth was -8.89% (active). In the case of `Nc1ccccc1NC(=O)c1ccc(-n2nc(-c3ccccc3)c3ccccc32)cc1` it was 94.5%; in that of `O=c1ccccc(-c2ccc(-c3ccco3)cc2)c1O`, 12.1%.

On to `C=C[C@@H]1CCC/C=C/[C@@H]2C[C@H](O)C[C@H]2[C@H](O)/C=C/C(=O)O1`, for which the growth is -46.6% (active). In the case of `Nc1ccc(CC[C@H]2CCC/C=C/[C@@H]3C[C@H](O)C[C@H]3[C@H](O)/C=C/C(=O)O2)cc1` it was -27.3% (active); in that of `COc1ccc(S(=O)(=O)N(Cc2ccc3c(n2)C=CC(C)(C)O3)C2CCC2)cc1OC`, -8.27% (active); in that of `O=C(NCCc1ccc(O)c(O)c1)C12CC3CC(CC(C3)C1)C2`, 87.4%. With `COC(=O)[C@H](CSC)N(C)C(=O)[C@@H]1CSSC[C@@H](NC(=O)c2nc3ccccc3cc2O)C(=O)NCC(=O)N1C`, the growth was 61.3%. For `CCC1=C[C@H]2CN(CCc3c([nH]c4ccccc34)[C@@](C(=O)OC)(c3cc4c(cc3OC)N(C)[C@H]3[C@@](O)(C(=O)OC)[C@H](OC(C)=O)[C@]5(CC)[C@@H]6C[C@@H]6CN6CC[C@]43[C@@H]65)C2)C1`, the growth was 7.4% (active). The value for `NC(CS/C(Cl)=C/Cl)C(=O)O` (stereo not given) was -38.5% (active); that for `CCCCc1ccc(NC(=O)C(F)(F)F)cc1` was 109%; that for `C=NNc1ccccc1` was 91.2%. As to `Nc1ccc(-c2nc3cc(Oc4ccc(Oc5ccc6[nH]c(-c7ccc(N)cc7)nc6c5)cc4)ccc3[nH]2)cc1`, the growth is 90.3%. For the molecule `COc1ccc2c(c1)c(-c1nc(-c3ccc4ccccc4c3)cs1)cn2C`, the growth was 10.4%. The value for `CCOC(=O)NCCc1ccccc1` was 112%; that for `Cc1nc2cccc(NCc3ccc(C(=O)NO)cc3)c2c(=O)n1-c1ccccc1` was -15.3% (active); that for `CSc1ccc(Cl)c(C(=O)Nc2sccc2C(N)=O)c1` was -7.28% (active). The value for `COc1cccc(-c2nn(-c3ccccc3)cc2-c2ccnc(NCCNS(=O)(=O)c3ccc(Cl)cc3)c2)c1` was 16.9%. Consider `O=C(Nc1cc(F)cc2cccnc12)c1cnc(N2CCNCC2)cn1`, for which the growth is -5.12% (active). The value for `O=C1Nc2ccccc2/C1=C/c1cn(CC(O)Cn2cc(/C=C3\C(=O)Nc4ccccc43)c3ccccc32)c2ccccc12` (stereo not given) was -84.8% (active). In the case of `COc1ccc(/C=C/C(=O)c2cccc(NC(=O)CSc3nc4ccccc4c(=O)n3-c3ccccc3)c2)cc1OC` it was 108%; in that of `CCOC(=O)C1=C(Nc2ccc(OC)cc2)C(N)=NC1=N`, 31.9%. With `C/C(CC(=O)NNc1ccc([N+](=O)[O-])cc1)=N\Nc1ccc([N+](=O)[O-])cc1`, the growth was 97.7%.

Turning to `COc1cccc2c1O/C(=C\c1ccc([N+](=O)[O-])s1)C2=O`, the growth is 14.5%. In the case of `COc1ccc(-c2nc(SCC(C)C)nc(Nc3ccc([N+](=O)[O-])cc3)c2C#N)cc1` it was 93.4%. Consider `COc1cc2c(cc1-c1c(C)noc1C)ncc1nc(C3CCOCC3)n([C@H](C)COC(F)F)c12`, for which the growth was 40%.

As to `C#Cc1nc(/C=C\CCCCCCC(=O)NO)cs1`, the growth is 23.1%. In the case of `C/C(=N\Nc1ccccc1)c1ccc(NC2=CC(=O)c3ccccc3C2=O)cc1` it was 35.7%; in that of `NC(=O)c1cc(I)ccc1NC(=O)/C=C/c1ccccc1`, 51.9%. For `CN(C)CCNC(=O)c1ccc(-c2nc3ccc4[nH]ncc4c3c3c2C2CCC3C2)cc1` (stereo not given), the growth was 16.2%. The value for `COc1ccc(C2=C/C(=C\c3ccc(Cl)cc3)C(=O)NN2C(=S)NN)cc1` was 82.7%. In the case of `Nc1ccc(N)c([N+](=O)[O-])c1` it was 88%; in that of `N#C/C(=C\c1ccc(-c2ccc(Br)cc2)o1)c1nc(-c2cccs2)cs1`, 6.37% (active).

`NC(=O)N/N=C\c1ccco1`: the growth was 119%. The value for `O=c1oc2ccc(I)cc2c(=O)n1-c1ccc(I)cc1F` was -2.07% (active). In the case of `CC/C=C\C/C=C\C[C@H](O)C/C=C1/C(=O)C=C[C@@H]1C/C=C\CCCC(=O)OC` it was -51.7% (active); in that of `OB1OCc2cc(/C=C/c3cccc(C(F)(F)F)c3)ccc21`, 5.08% (active); in that of `C=C1CC[C@@H]2[C@](C)(CO)[C@H](O)CC[C@@]2(C)[C@@H]1C/C(O)=C1\CCOC1=O`, 90.8%.

`O=C(CC12CC3CC(CC(C3)C1)C2)NCCOCCOCCOCCNC(=O)c1cc2c(o1)C(=O)c1ccccc1C2=O`: the growth was -34.8% (active).

For `Nc1cc(C(=O)NC[C@H]2CN(c3ccc(N4CCC(C(=O)O)CC4)cc3)C(=O)O2)ccc1Cl`, the growth was 99.4%.
